Screens (PubChem BioAssay)
Shown are actives, neighbours in structure and some others; about 19% of the full set was active somewhere.
IL1B secr inh: blocks inflammasome-driven IL-1 beta release; THP-1 LPS/ATP IL-1B secretion, AlphaLISA, 16 h; stronger effect = lower value; activity change, % at 57.5 µM; actives 4.7% (n = 360,000); in the data active = activity change below about -50%; inconclusive = mostly about -30% to -49%
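Secreted IL-1B measured by AlphaLISA bead assay after 16 h compound exposure of THP-1 cells; compounds (final up to 57.5 uM) added 1 h before LPS (250 ng/mL) and ATP (1.25 mM) stimulation; lower signal means less secretion.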
ELG1 DNA repair: ELG1-dependent DNA repair inhibition; HEK293T ELG1-luciferase reporter, luminescence, 16 h; DNA damage induced by 5-fluorouridine; AID 504467; Potency, µM (series often up to 46.1 µM), for inactives: at the highest dose activity change, negative = inhibition, most hits filed as inhibitors; actives 2.3% (n = 330,000); also: potency is read from the fitted curve at half-maximal effect; nearly all actives have a fitted effect of over 55% in size
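In this reporter screen, reduction of luminescence relative to DMSO vehicle indicated activity. Compounds and 5-fluorouridine were added together to 2,000 cells per well, incubated for 16 hr at 37 °C, then developed with ONE-Glo.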
TDP1 cell noCPT: qHTS for Inhibitors of human tyrosyl-DNA phosphodiesterase 1 (TDP1): qHTS in cells in absence of CPT; AID 686978, 2013; Potency, µM (top dose mostly 46.2 µM), for inactives: at the highest dose activity change, negative = growth inhibition, most hits filed as inhibitors; actives 15% (n = 420,000); DT40 Tdp1-/- hTDP1 cells, no CPT, ATP luminescence, 48 h; also: potency is read from the fitted curve at half-maximal effect; nearly all actives have a fitted effect of over 55% in size
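No-CPT arm: Tdp1-/-;hTDP1 DT40 cells (400/well) plus compounds, incubated ≥48 hr at 37 °C. Readout CellTiter-Glo luminescence.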
HT1080 IDH1KD tx: HT-1080 IDH1 knockdown cell toxicity (counter line) | HT-1080 IDH1 knockdown viability, ATP luminescence, 48 h | Potency, µM (series often up to 46.1 µM), without a hit: at the top dose activity, negative = toxicity, most hits filed as cytotoxic | actives 2% (n = 360,000);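 also: potency is read from the fitted curve at half-maximal effect; 0% = DMSO wells and -100% = cell-free medium wells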
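Using the IDH1-knockdown HT-1080 line run in the same batch and compound series as the NT line, viability after 48 h at 37 °C was determined by CellTiter-Glo luminescence and expressed as % activity.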
TDP1 cell CPT: growth inhibition of DT40 Tdp1-/-;hTDP1 cells with camptothecin (screen for TDP1 inhibitors). AID 686979. actives 12% (n = 420,000). Potency, µM (series often up to 46.2 µM), for inactives: at the top dose activity change, negative = growth inhibition, most hits filed as inhibitors. chicken DT40 Tdp1-/-;hTDP1 cells + 20 nM CPT, ATP luminescence, 48 h; also: potency is read from the fitted curve at half-maximal effect; nearly all actives have a fitted effect of over 55% in size
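Chicken DT40 Tdp1-/- cells complemented with human TDP1, 400 cells/well, exposed to compounds plus 20 nM camptothecin for at least 48 h at 37 C; viability read as ATP content by CellTiter-Glo luminescence.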
HT1080-NT tox: kills 2HG-producing HT-1080-NT fibrosarcoma cells. AID 686970. HT-1080-NT fibrosarcoma viability, CellTiter-Glo ATP luminescence, 48 h. Potency, µM (top dose mostly 46.1 µM), for the others: at the highest dose activity, negative = less viability, hits mostly cytotoxic. actives 1.6% (n = 360,000);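 also: NT is the 2HG producing partner of a matched IDH1 knockdown line; potency is read from the fitted curve at half-maximal effect; 0% = DMSO-treated cells and -100% = media-only wells without cells; nearly all actives have a fitted effect of over 55% in size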
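Compounds were tested in concentration-response format on HT-1080-NT cells for 48 hours at 37 degrees C. Cell viability came from CellTiter-Glo luminescence; curves were classified by r2, response magnitude and activity.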
An asterisk follows results filed as active; ? = inconclusive; . = no result shown; [ ] = another dose, or the depositor's remark. Unless noted, calls follow the shape of the dose curve; as a rule, active = well fitted curve in the direction sought with a large enough effect; inconclusive = small, poorly fitted or top-dose-only effect, or another doubt; inactive = no such curve, though single readings can be large; an effect the other way counts as inactive or inconclusive. Unless noted, % is scaled to controls: 0 for no effect and ±100 for the full control effect.

SMILES	IL1B secr inh	ELG1 DNA repair	TDP1 cell noCPT	HT1080 IDH1KD tx	TDP1 cell CPT	HT1080-NT tox
COc1ccccc1CN1CCNC(=O)C1CC(=O)NC1CCCCCC1 (stereo not given)	-9	-1%	-25%	1%	-26%	-9%
Cc1cc(C)c(OCC(=O)OCC(=O)NCC2CCCCC2)c(C)c1	-4	12%	-8%	-2%	1%	-7%
COc1ccc(C2Nc3ccccc3C(=O)N2Cc2ccco2)cc1COc1c(C)cccc1C (stereo not given)	.	.	5µM*	.	2.5µM*	.
N#C/C(=C/c1cn(-c2ccccc2)nc1-c1cccc(S(=O)(=O)N2CCCC2)c1)C(=O)NCc1ccco1	-2	?	12µM*	-22%	13µM*	1%
Cc1ccc(C2=Nc3ccccc3SC(c3cccc([N+](=O)[O-])c3)C2)cc1 (stereo not given)	-17	?	16µM*	7%	?	8%
CCc1noc(C)c1C(=O)OCC(=O)N1CCc2ccccc21	0	?	2.3µM*	-3%	5%	-5%
O=[N+]([O-])c1ccc(S(=O)(=O)N2CCN(c3nc(-c4cccs4)nc4ccccc34)CC2)cc1	.	.	-9%	.	-1%	.
O=C(CCl)Nc1cccc(-c2cnc3ccccc3n2)c1	-96*	9.2µM*	2.3µM*	?	2.9µM*	?
O=c1[nH]cnc2nn(-c3ccccc3)nc12	6	?	-2%	-4%	-16%	-6%
CC1CCc2nc3ccccc3c(C(=O)OCC(=O)N3CCc4ccccc43)c2C1 (stereo not given)	23	18µM*	5.8µM*	-3%	8.2µM*	-14%
CC1CCN(c2oc(-c3ccco3)nc2S(=O)(=O)c2ccccc2)CC1	-53*	-1%	?	-27%	-8%	-23%
CCOC(=O)C1=C(CP(=O)(c2ccccc2)c2ccccc2)NC(=O)NC1c1ccc(OC)cc1 (stereo not given)	13	-14%	-14%	-7%	-15%	0%
O=C(NCc1ccccc1)NCC12CC3CC(CC(C3)C1)C2	-7	1%	?	0%	?	0%
O=C1Nc2ccccc2C12OC1CCCCC1O2 (stereo not given)	-9	-3%	-18%	0%	-10%	2%
COc1ccc([C@H]2C[C@H](O)[C@@H](n3cc(C4CC4)nn3)CN2CC2CCCCC2)cc1	-8	.	?	-3%	?	5%
COc1ccccc1NC(=O)c1ccccc1NC(=O)c1ccccc1C(=O)O	-5	8%	-13%	-6%	3%	1%
Cc1cccc(NC(=O)CN2CCC(C(=O)c3ccc4c(c3)OCCO4)CC2)c1	?	-26%	16µM*	-7%	?	-5%
Cc1ccc(C)c(N2CCN(C(=O)c3cc(S(=O)(=O)N4CCOCC4)cn3C)CC2)c1	-23	8%	?	-4%	?	0%
CCCCN(CCCC)S(=O)(=O)c1ccc(NC(=O)c2ccc([N+](=O)[O-])cc2Cl)cc1	0	?	21µM*	?	?	-30%
CCOC(=O)c1ccc(NC(=O)C(=O)NCC2(c3ccc(OC)cc3)CCOCC2)cc1	-24	?	15µM*	0%	?	-1%
COc1ccc(CCNC(=O)c2[nH]c(C)c(C(C)=O)c2C)cc1	-16	-17%	-17%	2%	-16%	8%
CC1(C(=O)NCc2ccc(F)c(F)c2)Cc2c(-c3cccc(C(F)(F)F)c3)ccnc2O1 (stereo not given)	65	.	16µM*	?	16µM*	?
O=C(Cn1cnc2ccccc21)Nc1cccc(S(=O)(=O)N2CCCC2)c1	-13	5%	4.1µM*	-16%	5.8µM*	-6%
COc1ccc(C(C(=O)Nc2ccc(C(C)C)cc2)N(Cc2ccco2)C(=O)CC2NC(=O)NC2=O)cc1 (stereo not given)	-70*	?	?	-11%	?	-14%
Cc1ccc(NC(=O)c2ccc3c(c2)CCN3S(C)(=O)=O)cc1	-19	.	-12%	5%	?	0%
SMILES	IL1B secr inh	ELG1 DNA repair	TDP1 cell noCPT	HT1080 IDH1KD tx	TDP1 cell CPT	HT1080-NT tox
CCOc1ccc(NC(=S)N2CCN(CCN3C(=O)c4cccc5cccc(c45)C3=O)CC2)cc1	11	-16%	26µM*	11%	?	24%
COc1ccc(C(=O)/C=C/C(=O)N(Cc2ccccc2OC)C(C(=O)NC2CCCCC2)c2ccncc2)c(O)c1 (stereo not given)	-78*	21µM*	21µM*	?	?	?
COc1cc(/C=C2\SC(=S)N(Nc3ccccc3)C2=O)ccc1O	1	?	?	2%	?	-1%
COCCn1c(SCc2cccnc2)nnc1-c1c[nH]c2ccccc12	-4	1%	0%	8%	-1%	14%
O=C(NCc1ccccc1Cl)C1CCN(C(=O)N2CCOc3ccccc32)CC1	.	.	?	.	-4%	.
O=C1NC[C@@H](CCCCN2C[C@H](Cc3ccccc3)N(Cc3ccccc3)C(=O)C2=O)N(Cc2ccccc2)C1=O	4	.	-7%	9%	-8%	0%
CC(OC(=O)Cc1c[nH]c2ccccc12)C(=O)Nc1ccccc1[N+](=O)[O-] (stereo not given)	31	13%	-15%	-13%	-14%	-19%
Cc1ccc(C(=O)N2CCN(c3ncccn3)CC2)cc1	-8	3%	11%	10%	-1%	17%
CN(C1CCCCC1)S(=O)(=O)c1ccc2c(c1)c(=O)c(C(=O)NCCc1ccccc1)cn2C	.	.	?	.	-16%	.
NS(=O)(=O)c1ccc(CCNC(=O)c2ccccc2-c2ccccc2)cc1	11	-3%	0%	-10%	-2%	-6%
CCCCCCCCN1[C@@H](CC(C)=O)c2cc(C(F)(F)F)ccc2S1(=O)=O	32	.	13µM*	-3%	?	-11%
CCOC(=O)C1=C(CSc2nc3ccccc3s2)NC(=O)NC1c1ccc(OC)cc1 (stereo not given)	-86*	?	18µM*	?	21µM*	?
O=C(NC12CC3CC(CC(C3)C1)C2)c1cc(F)c(F)c(F)c1F	3	-5%	?	-4%	?	-18%
O=C(NCc1ccco1)c1ccc(C(=O)NCc2ccco2)s1	-17	-10%	26µM*	20%	?	13%
O=c1ccc2cc(S(=O)(=O)NCc3ccc(Cl)cc3)ccc2[nH]1	.	.	-24%	.	-20%	.
Cn1c(=O)c2c(nc(N3CCN(c4ccc([N+](=O)[O-])cc4)CC3)n2C)n(C)c1=O	-5	?	18µM*	10%	-20%	6%
CCOc1ccc(CNc2nc3ccccc3n2CCN2CCOCC2)cc1	19	-8%	21µM*	1%	?	1%
